Screening results as filed in PubChem BioAssay.
MCF10A rereplic = A quantitative high throughput screen for small molecules that induce DNA re-replication in MCF 10a normal breast cells | 350,000 compounds, 2.9% hits | MCF 10A DNA re-replication, Hoechst nuclear intensity, 48 h | Potency, µM (highest dose often 46.1 µM), for inactives: top-dose activity, positive = re-replication, usual class: activators; also: potency is read from the fitted curve at half-maximal effect; % of control where 0% means no effect; nearly all actives have a fitted effect of over 50% in size
Giardia killer = Small Molecules that selectively kill Giardia lamblia: qHTS; activity change, % at 7.66 µM, hits read low; 340,000 compounds, 0.15% hits; Giardia lamblia trophozoite viability; AID 540267, 2011; in the data active = activity change below about -80%; inconclusive = between about -30% and that limit;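 also: parasites exposed to compound for two days anaerobically before the ATP read; % is scaled to controls: 0 for no effect and ±100 for the full control effect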
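Trophozoites 100 cells/well + cpd; 48 hrs, 37 deg C, anaerobic. ATPLite 1-Step added, 15-30 min RT, luminescence read (ATP-based viability).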
Vif-A3G inh = qHTS for Inhibitors of Vif-A3G Interactions: qHTS | HeLa A3G-eYFP + Vif (tagged APOBEC3G with the HIV-1 protein that degrades it), YFP fluorescence, overnight | Potency, µM (top dose mostly 46.1 µM), for the others: at the top dose activity, negative = active, hits mostly inhibitors | 410,000 compounds, 0.076% hits | AID 602310, 2012; also: potency is read from the fitted curve at half-maximal effect; % is scaled to controls: 0 for no effect and ±100 for the full control effect; nearly all actives have a fitted effect of over 60% in size
Target sequence (Q9HC16 whole entry, looked up): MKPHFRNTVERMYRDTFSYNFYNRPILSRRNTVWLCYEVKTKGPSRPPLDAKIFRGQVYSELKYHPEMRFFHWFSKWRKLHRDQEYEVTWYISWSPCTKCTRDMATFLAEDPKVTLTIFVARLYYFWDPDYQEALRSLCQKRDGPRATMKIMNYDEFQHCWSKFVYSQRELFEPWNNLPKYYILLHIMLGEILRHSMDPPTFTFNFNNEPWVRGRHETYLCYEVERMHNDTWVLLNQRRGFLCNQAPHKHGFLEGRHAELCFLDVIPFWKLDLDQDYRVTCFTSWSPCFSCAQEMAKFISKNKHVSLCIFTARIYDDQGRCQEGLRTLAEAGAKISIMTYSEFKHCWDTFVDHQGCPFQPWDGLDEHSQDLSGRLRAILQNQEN
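Read-out is eYFP fluorescence (Ex 488/Em 500-530) from Vif-expressing HeLa A3G-eYFP cells; more signal means A3G escaped Vif-mediated degradation. Cells plated overnight, compound pinned in, incubated overnight at 37 deg C.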
Vif-APOBEC3F blk = qHTS for Inhibitors of Vif-A3F Interactions: qHTS. HeLa A3F-eYFP + Vif (tagged APOBEC3F with the HIV-1 protein that degrades it), YFP fluorescence increase. 390,000 compounds, 0.2% hits. Potency, µM (doses to about 46.1 µM), for inactives: at the top dose activity, negative = active; also: potency is read from the fitted curve at half-maximal effect; % of control where 0% means no effect; nearly all actives have a fitted effect of over 65% in size
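HeLa cells stably expressing A3F-eYFP plus Vif, plated and incubated overnight at 37 deg C, then exposed to compounds overnight at 37 deg C. Blocked degradation read as raised yellow fluorescence (Ex 488/Em 500-530).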
SW480 rereplic = A quantitative high throughput screen for small molecules that induce DNA re-replication in SW480 colon adenocarcinoma cells; 340,000 compounds, 1.8% hits; SW480 DNA re-replication, Hoechst DNA content imaging, 48 h; Potency, µM (series often up to 46.1 µM), inactives show at the top dose re-replication activation, actives largely listed as activators; also: potency is read from the fitted curve at half-maximal effect; % of control where 0% means no effect; nearly all actives have a fitted effect of over 55% in size
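Per well, 250 cells were exposed to pinned compound for 48 hr. Nuclear DNA was visualised with Hoechst (40 min, 37 C) and total object intensity recorded by fluorescence scanning.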
IL1B secr inh = qHTS for Inhibitors of Inflammasome Signaling: IL-1-beta AlphaLISA Primary Screen | THP-1 LPS/ATP IL-1B secretion, AlphaLISA, 16 h; active compounds read low | activity change, % at 57.5 µM | 360,000 compounds, 4.7% hits | AID 743279, 2014; in the data active = activity change below about -50%; inconclusive = mostly about -30% to -49%; also: % is scaled to controls: 0 for no effect and ±100 for the full control effect
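THP-1 cells pretreated 1 hr with compounds (up to 57.5 uM final), then stimulated with LPS (250 ng/mL final) plus ATP (1.25 mM final); secreted IL-1B measured by AlphaLISA after 16 hr, decreased signal indicating inhibition.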
* = called active by the depositor. Compounds with a hit are over-represented: about 6.9% of the library has one in this group of screens. Unless noted, calls follow the shape of the dose curve; as a rule, active = well fitted curve in the direction sought with a large enough effect; inconclusive = small, poorly fitted or top-dose-only effect, or another doubt; inactive = no such curve, though single readings can be large; an effect the other way counts as inactive or inconclusive.

What do the screens show for `FC(F)(F)c1cc(Cl)c2nc(-c3ccccc3)cn2c1`?
MCF10A rereplic: 15µM*; Giardia killer: 3; Vif-A3G inh: -14%; Vif-APOBEC3F blk: -9%; SW480 rereplic: 1%; IL1B secr inh: 8

Results for CCOC(=O)c1ccccc1NC(=O)Cc1c(C(=O)O)c(C)cn1C ?
Vif-A3G inh: 3%; Vif-APOBEC3F blk: -7%

What do the screens show for `N=c1c(C(=O)NC2CCCCC2)cc2c(=O)n3ccccc3nc2n1Cc1ccccc1`?
MCF10A rereplic: 2.6µM*; Giardia killer: 10; Vif-A3G inh: 1%; Vif-APOBEC3F blk: -17%; SW480 rereplic: 9.2µM*; IL1B secr inh: 21

What do the screens show for `c1cc(-c2cccs2)nc(-c2cccs2)c1`?
MCF10A rereplic: -1%; Giardia killer: 5; Vif-A3G inh: -3%; Vif-APOBEC3F blk: 31%; SW480 rereplic: -3%; IL1B secr inh: 3

Results for O=C1N=C(N2CCCC2)S/C1=C\c1ccccc1 ?
MCF10A rereplic: 16%; Giardia killer: 4; Vif-A3G inh: 0%; Vif-APOBEC3F blk: 2%; SW480 rereplic: -18%; IL1B secr inh: -6

How did O=C(Nc1ccccc1)Nc1cc([N+](=O)[O-])ccc1F do in these assays?
MCF10A rereplic: 13%; Giardia killer: 1; Vif-A3G inh: 0%; Vif-APOBEC3F blk: 7%; SW480 rereplic: 1%; IL1B secr inh: -6

Results for CN(C(=O)Nc1ccc(Cl)cc1Cl)[C@H]1c2cc(Br)ccc2OC[C@H]1CO ?
MCF10A rereplic: inconclusive; Giardia killer: 12; Vif-A3G inh: -9%; Vif-APOBEC3F blk: -18%; SW480 rereplic: inconclusive; IL1B secr inh: -73*

Results for N=c1ccn(Cc2ccc(Cl)c(Cl)c2)cc1 ?
MCF10A rereplic: 9%; Giardia killer: -17; Vif-A3G inh: -3%; Vif-APOBEC3F blk: 7%; SW480 rereplic: 0%; IL1B secr inh: -68*

How did O=C(NCc1ccc(Cl)cc1)c1cnc(N2CCOCC2)c2ccccc12 do in these assays?
Vif-A3G inh: 0%; Vif-APOBEC3F blk: 3%

What do the screens show for `CC(=O)Nc1cc([N+](=O)[O-])cc(NC(C)=O)c1NC(C)=O`?
Vif-A3G inh: 2%

Results for CC(=O)c1cccc(NC(=S)N2CCc3ccccc32)c1 ?
MCF10A rereplic: -19%; Giardia killer: -9; Vif-A3G inh: 4%; Vif-APOBEC3F blk: 0%; SW480 rereplic: 7%; IL1B secr inh: 14

Results for Cc1ccc(C2=NC3(CCCCC3)N=C2SCC(=O)Nc2ccc3c(c2)OCCO3)cc1 ?
MCF10A rereplic: 23%; Giardia killer: 8; Vif-A3G inh: -4%; Vif-APOBEC3F blk: 3%; SW480 rereplic: inconclusive; IL1B secr inh: -93*

Results for O=C(c1cn(-c2ccccc2)nc1-c1cccc([N+](=O)[O-])c1)N1CCCCC1 ?
MCF10A rereplic: -1%; Giardia killer: 13; Vif-A3G inh: -5%; Vif-APOBEC3F blk: -5%; SW480 rereplic: 15%; IL1B secr inh: -95*

How did Cc1cc(NC(=O)CSc2nc(C(C)C)nc3ccccc23)no1 do in these assays?
MCF10A rereplic: 26µM*; Giardia killer: 5; Vif-A3G inh: inconclusive; Vif-APOBEC3F blk: -6%; SW480 rereplic: inconclusive; IL1B secr inh: -18

How did COc1ccccc1-n1c(CCC(=O)O)ccc1-c1ccccc1 do in these assays?
MCF10A rereplic: 0%; Giardia killer: -5; Vif-A3G inh: -1%; Vif-APOBEC3F blk: 2%; SW480 rereplic: -10%; IL1B secr inh: 35

What do the screens show for `O=C(OCn1ncc(Br)c(Br)c1=O)c1ccccc1Cl`?
MCF10A rereplic: 7.9µM*; Giardia killer: 4; Vif-A3G inh: inconclusive; Vif-APOBEC3F blk: 5%; SW480 rereplic: 5.6µM*; IL1B secr inh: -100*

How did Cc1cc(-c2ccccc2)nc(-c2ccccc2)c1C do in these assays?
MCF10A rereplic: 26%; Giardia killer: 20; Vif-A3G inh: 1%; Vif-APOBEC3F blk: -19%; SW480 rereplic: -1%; IL1B secr inh: 0

Results for O=C(Nc1cnn(Cc2ccc(Cl)cc2Cl)c1)c1noc2c1CCc1ccccc1-2 ?
Vif-A3G inh: 4%; Vif-APOBEC3F blk: -8%

Results for O=c1[nH]c2ccc(NCc3ccc(-c4cccc(Cl)c4)o3)cc2[nH]1 ?
Vif-A3G inh: -7%; Vif-APOBEC3F blk: -5%

Results for CCNc1nc(Nc2ccc(C)c(Cl)c2)c2cnn(C)c2n1 ?
MCF10A rereplic: 26%; Giardia killer: 5; Vif-A3G inh: 1%; Vif-APOBEC3F blk: 1%; SW480 rereplic: inconclusive; IL1B secr inh: -11

What do the screens show for `CC(=O)c1cccc(NC(=S)N2c3ccccc3CC2C)c1` (configuration not stated)?
MCF10A rereplic: -44%; Giardia killer: 33; Vif-A3G inh: 8.9µM*; Vif-APOBEC3F blk: 5%; SW480 rereplic: -9%; IL1B secr inh: 47

Results for O=C(C[n+]1ccc2ccccc2c1)c1ccc(F)cc1 ?
Vif-A3G inh: -12%

What do the screens show for `CC1CCN(CCCNC(=O)c2cc3c(s2)-c2ccccc2OC3)CC1`?
MCF10A rereplic: 5.8µM*; Giardia killer: -17; Vif-A3G inh: -2%; Vif-APOBEC3F blk: 0%; SW480 rereplic: 84%; IL1B secr inh: -27

How did COc1ccc(/C=C(/C#N)C(=O)NC2CCCCC2)cc1Br do in these assays?
MCF10A rereplic: 10%; Giardia killer: -11; Vif-A3G inh: -5%; Vif-APOBEC3F blk: 6%; SW480 rereplic: inconclusive; IL1B secr inh: -14

How did CN(C)c1ccc(C=c2c3ccccc3n3c2c2c([n+]3C)CCCC2)cc1 do in these assays?
MCF10A rereplic: inconclusive; Giardia killer: -1; Vif-A3G inh: 5%; Vif-APOBEC3F blk: 11%; SW480 rereplic: -2%; IL1B secr inh: -111*

How did CCC(C)N(C(=O)CSc1nc(-c2cccs2)nc2ccccc12)C1CCS(=O)(=O)C1 (configuration not stated) do in these assays?
MCF10A rereplic: inconclusive; Giardia killer: 14; Vif-A3G inh: -11%; Vif-APOBEC3F blk: -4%; SW480 rereplic: inconclusive; IL1B secr inh: -83*

Results for O=C(COC(=O)/C=C/c1ccc([N+](=O)[O-])cc1)NC(c1ccccc1)c1ccccc1 ?
MCF10A rereplic: 23µM*; Giardia killer: -6; Vif-A3G inh: -2%; Vif-APOBEC3F blk: -6%; SW480 rereplic: 20%; IL1B secr inh: 3
